DAX1 inh-1: inhibits human nuclear receptor DAX1. actives 0.99% (n = 340,000). P51843. inhibition, % at 6.75 µM. HEK293 Gal4-DAX1 luciferase reporter, luminescence;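 active means inhibition above the mean over all tested compounds plus 3 SD, cut at about 4.2% in these data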;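 further: 0% = DAX1-transfected cells with DMSO and 100% = empty-vector control cells with DMSO; inhibition shows as a rise in luminescence from relieved DAX1 repression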
Target sequence (P51843 207-470 limits assumed): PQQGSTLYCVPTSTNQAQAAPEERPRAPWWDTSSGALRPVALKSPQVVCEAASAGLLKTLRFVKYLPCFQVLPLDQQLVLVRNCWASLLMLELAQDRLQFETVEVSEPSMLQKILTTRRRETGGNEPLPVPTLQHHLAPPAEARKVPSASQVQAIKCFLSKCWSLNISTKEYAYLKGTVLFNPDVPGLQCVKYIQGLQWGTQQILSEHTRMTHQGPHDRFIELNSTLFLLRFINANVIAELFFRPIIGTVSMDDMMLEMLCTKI
ssDAF12 agonist: activates DAF-12 receptor from parasite S. stercoralis; activation, % at 6.8 µM; actives 1% (n = 370,000); HEK293 ssDAF-12/GRIP1 lit1-tk-luc reporter, luminescence; % of 3 µM dafachronic acid response;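 active means activation above the mean over all tested compounds plus 3 SD, cut at about 0.9% in these data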;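 further: 0% = DMSO-only wells and 100% = 3 µM delta7-dafachronic acid wells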
hgDAF-12 ag: activates the H. glycines DAF-12 receptor ligand-binding domain. HEK293 GAL4-hgDAF12 UAS-luciferase reporter, agonist luminescence; normalized to butyrate control. activation, % at 6.8 µM. actives 1.8% (n = 370,000). AID 687014;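 active means activation above a cutoff set at the mean of all screened compounds plus 3 SD, cut at about 10% in these data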;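 further: 0% = DMSO wells and 100% = sodium butyrate wells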
hcDAF12 agonist: H. contortus DAF-12 activation, primary screen. actives 1.4% (n = 370,000). activation, % at 6.8 µM. HEK293 hcDAF-12 lit1-tk-luc reporter, luminescence; 0% DMSO, 100% Δ7-dafachronic acid;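 active means activation above the mean of all tested compounds plus 3 SD, cut at about 5.5% in these data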;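 further: 100% = response to 3 µM Δ7-dafachronic acid high control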
DAX1 inh-2: DAX1 (NR0B1) inhibition, primary screen | HEK293T StAR-luciferase reporter, SF-1/DAX-1 repression relief | inhibition, % at 6.8 µM | actives 1.1% (n = 370,000);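 active means inhibition above the mean over all tested compounds plus 3 SD, cut at about 3.6% in these data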;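 further: 0% = DAX-1 cells with DMSO and 100% = cells lacking DAX-1 with DMSO; higher inhibition means more luminescence from relief of DAX-1 repression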
DAX1 conf: NR0B1 (human) inhibition, confirmation; shares compounds with DAX1 inh-2; HEK293T StAR-promoter luciferase reporter, SF-1/DAX-1 repression; inhibition, % at 6.8 µM; actives 87% (n = 2,400);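 active means inhibition above the average of every tested compound plus 3 SD, cut at about 3.8% in these data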;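 further: 0% = DAX-1 cells with DMSO and 100% = no DAX-1 control cells with DMSO; active compounds raise luminescence by relieving repression of the StAR reporter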
SF1 mutant ctr: counter-screen for DAX1 inhibitors: nonselective inhibitors with SF-1 AF2 mutant; actives 78% (n = 2,400); AID 652136; HEK293 StAR-luciferase, luminescence; inhibition, % at 6.8 µM; shares compounds with DAX1 inh-2;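 active means inhibition above the mean of all tested compounds plus 3 SD, cut at about 3% in these data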;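 further: 0% = DAX-1 transfected cells with DMSO and 100% = cells without DAX-1 with DMSO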
LXRb hcDAF ctr: LXR-beta agonism as hcDAF-12 counter-screen; shares compounds with hcDAF12 agonist; HEK293 Gal4-LXR tk-luc reporter, luminescence, 24 h; normalized: DMSO 0%, positive control 100%; activation, % at 6.8 µM; 3,400 tested, under 10 active; AID 743027;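 active means mean percent activation of the reporter above a cutoff set as the average over tested compounds plus their standard deviation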
Target sequence (P55055 whole entry, looked up, the tested form may be a part): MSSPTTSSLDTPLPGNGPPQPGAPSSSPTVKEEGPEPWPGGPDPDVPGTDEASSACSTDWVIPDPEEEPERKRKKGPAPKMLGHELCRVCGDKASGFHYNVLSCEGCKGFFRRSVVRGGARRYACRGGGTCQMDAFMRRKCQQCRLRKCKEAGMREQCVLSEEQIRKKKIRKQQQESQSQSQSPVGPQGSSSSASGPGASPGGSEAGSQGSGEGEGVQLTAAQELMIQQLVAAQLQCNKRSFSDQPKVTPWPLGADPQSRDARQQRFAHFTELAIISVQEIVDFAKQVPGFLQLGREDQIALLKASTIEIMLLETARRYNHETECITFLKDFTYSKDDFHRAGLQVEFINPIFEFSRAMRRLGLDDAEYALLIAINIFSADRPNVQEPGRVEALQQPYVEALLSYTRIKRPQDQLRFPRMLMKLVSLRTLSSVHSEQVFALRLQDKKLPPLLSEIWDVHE
hcDAF12 conf: hcDAF-12 agonism, confirmation assay; shares compounds with hcDAF12 agonist; HEK293 hcDAF-12 lit1-tk-luc reporter, luminescence; % of Δ7-dafachronic acid response; activation, % at 6.8 µM; actives 61% (n = 3,400);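 active means mean activation across triplicate tests above the threshold derived from the earlier primary screen, cut at about 5.5% in these data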;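 further: 0% = DMSO only wells and 100% = 3 µM Δ7-dafachronic acid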
hgDAF12 conf: hgDAF-12 agonism, confirmation assay. shares compounds with hgDAF-12 ag. HEK293 GAL4-hgDAF12 luciferase reporter, agonist mode; percent of butyrate response. activation, % at 6.8 µM. actives 80% (n = 3,300). AID 743050;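 active means mean activation over triplicate wells above the hit cutoff derived from the earlier primary screen, cut at about 11% in these data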;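 further: 0% = DMSO low control and 100% = 2 mM sodium butyrate high control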
LXRb DAF12 ctr: counter-screen for DAF-12 agonists: agonists of human LXR-beta; activation, % at 6.8 µM; AID 743051; HEK293 Gal4-LXR luciferase reporter, 24 h; 3,300 tested, under 10 active; shares compounds with hgDAF-12 ag;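 active means mean activation of the triplicate above a set limit carried over from the primary screen, none filed active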
An asterisk follows results filed as active; nt = no result shown; + = active, no number. A selection: hits, their analogues and other compounds. The true share with any hit is near 4.1%.

SMILES | DAX1 inh-1 | ssDAF12 agonist | hgDAF-12 ag | hcDAF12 agonist | DAX1 inh-2 | DAX1 conf | SF1 mutant ctr | LXRb hcDAF ctr | hcDAF12 conf | hgDAF12 conf | LXRb DAF12 ctr
COc1ccc2oc(=O)c(C(=O)Nc3ccccc3O)cc2c1 | -1 | 1 | 19* | 6.1* | 5.6* | 11* | 6.8* | nt | nt | 16* | 1
CCn1c(C)cc(C=C2C(=O)c3ccccc3C2=O)c1C | 1 | 4.4* | 18* | 17* | 5.6* | 15* | 8.0* | 2 | 15* | 15* | 1
O=c1[nH]c(=O)n(C2CC(O)C(CO)O2)cc1I (centres undefined) | 4 | -1 | 15* | 4 | 13* | 23* | 9.3* | nt | nt | 16* | 0
CC(=O)NCc1ccc(-c2nc3ccccc3s2)cc1 | 1 | -1 | 15* | 4 | 6.9* | 16* | 6.7* | nt | nt | 15* | 1
O=c1c(-c2ccccc2)nc2ccccc2n1C(c1ccccc1)c1nc2ccccc2[nH]1 (centres undefined) | nt | -1 | 7 | -2 | 1 | nt | nt | nt | nt | nt | nt
COC(=O)/C=c1/sc2nc3ccccc3n2c1=O | 1 | 0 | 0 | 1 | 0 | nt | nt | nt | nt | nt | nt
CCn1c(SCC(=O)N/N=C/c2cccc(Oc3ccccc3)c2)nnc1-c1ccccc1 | nt | -1 | -2 | -2 | -1 | nt | nt | nt | nt | nt | nt
COc1ccc2c(c1)CCC/C2=N\NC(=O)c1ccoc1C | 3 | 1.2* | 25* | 7.6* | 4.6* | 5.0* | 1 | 0 | 0 | 5 | 0
CCOC(=O)N(C)C[C@H]1OCc2cn(nn2)CCCC(=O)N([C@@H](C)CO)C[C@@H]1C | nt | -1 | 1 | 0 | 1 | nt | nt | nt | nt | nt | nt
COC(=O)C1CN(CC(C)C)CCS(=O)(=O)N1Cc1ccc(C(F)(F)F)cc1 (centres undefined) | nt | -1 | -6 | -2 | -1 | nt | nt | nt | nt | nt | nt
CC1=CC(c2ccccc2)=Nc2ccc(C)cc2N1 | 0 | 3.5* | 19* | 13* | 5.9* | 15* | 8.7* | 2 | 9.6* | 19* | 1
CN(C)CC(=O)N[C@@H]1C[C@@H]2O[C@@H](CO)CC[C@@H]2O[C@@H]1CCc1ccc(C#Cc2ccccc2)cc1 | nt | -2 | -4 | -3 | -1 | nt | nt | nt | nt | nt | nt
CC(=O)c1cc(-c2ccc3[nH]ccc3c2)c(=O)n2c1CCC2 | nt | -2 | -1 | 1 | 0 | nt | nt | nt | nt | nt | nt
O=C(Nc1ccc2ccccc2c1)c1ccccc1Cl | 2 | 2.3* | 14* | 9.3* | 13* | 17* | 9.2* | 2 | 7.7* | 22* | 1
Cn1c(C(=O)Nc2ccc3c(c2)OCO3)cc2sccc21 | 4.8* | 2.5* | 17* | 14* | 5.5* | 11* | 7.0* | 1 | 16* | 19* | 1
COC(=O)c1ccc(COc2ccc3ccc(=O)oc3c2)o1 | 1 | -1 | 0 | 1 | 0 | nt | nt | nt | nt | nt | nt
Nc1ncnc(Nc2ccc(F)cc2)n1 | -1 | -2 | 0 | -2 | 0 | nt | nt | nt | nt | nt | nt
NC(=O)c1ccccc1N/C=C/C(=O)c1ccccc1 | 2 | 0 | 13* | 5 | 5.8* | 12* | 5.4* | nt | nt | 16* | 1
O=C(Nc1ccc(Cl)cc1Cl)c1ccc2c(c1)OCCO2 | -1 | 1 | 14* | 7.5* | 8.7* | 17* | 6.7* | 2 | 6.3* | 17* | 1
Cc1nn(-c2ccccc2)c(C)c1/C=N/O | 0 | -1 | 1 | -1 | 0 | nt | nt | nt | nt | nt | nt
Cc1cc(NC(=O)Nc2cccc(F)c2)n(-c2ccccc2)n1 | nt | -1 | -2 | 1 | -1 | nt | nt | nt | nt | nt | nt
Cc1nc2ccccn2c1P(=O)(c1ccccc1)c1ccccc1 | nt | -2 | 2 | -1 | nt | nt | nt | nt | nt | nt | nt
Cc1ccc2cc(/C=N/NC(=O)c3ccc(F)cc3)c(Cl)nc2c1 | 1 | -2 | -1 | 1 | -1 | nt | nt | nt | nt | nt | nt
Cc1ccc(C)c(OCC(=O)O/N=C(\N)c2cccnc2)c1 | 0 | -1 | 1 | 2 | 0 | nt | nt | nt | nt | nt | nt
O=c1cc(-c2ccccc2)oc2cc(O)cc(O)c12 | 2 | -1 | 15* | 0 | 5.7* | 9.2* | 2 | nt | nt | 13* | 1
SMILES | DAX1 inh-1 | ssDAF12 agonist | hgDAF-12 ag | hcDAF12 agonist | DAX1 inh-2 | DAX1 conf | SF1 mutant ctr | LXRb hcDAF ctr | hcDAF12 conf | hgDAF12 conf | LXRb DAF12 ctr
COc1ccc(C(=O)C2(C(=O)Nc3cc(C)cc(C)c3)CC(c3ccccn3)=NO2)cc1 (centres undefined) | nt | -1 | 7 | 1 | 0 | nt | nt | nt | nt | nt | nt
N#Cc1ccsc1NC(=O)COC(=O)c1ccc(NC(N)=O)cc1 | 1 | 0 | 17* | 8.0* | 6.0* | 9.7* | 7.1* | 1 | 5.6* | 16* | 1
COC(=O)[C@]12C[C@H](CC(=O)N3CCC(c4ccccc4)CC3)C(=O)N(Cc3ccccc3)C1=C[C@H](C(C)(C)C)O[C@@H]2C | nt | -1 | -1 | 3 | 1 | nt | nt | nt | nt | nt | nt
Cc1cccc(NC(=O)N2CCC(N(C)CCC(C)C)CC2)c1 | nt | -2 | -1 | -2 | 0 | nt | nt | nt | nt | nt | nt
O=C(Nc1ccc2c(c1)OCO2)Nc1ccccc1F | 0 | 0 | 19* | 2 | 11* | 13* | 6.9* | nt | nt | 15* | 1
Cc1cc2ccccn2c1C(=S)NC(=O)c1ccccc1 | 0 | 0 | 7 | 6 | 0 | nt | nt | nt | nt | nt | nt
CCOC(=O)c1c(C)[nH]c(C(=O)OCC(=O)c2ccccc2)c1C | 2 | 0 | 14* | 7.4* | 13* | 9.8* | 4.9* | 1 | 5 | 17* | 1
CC(=O)c1cccc(NC(=O)c2ccccc2-c2ccccc2C(=O)O)c1 | -1 | -1 | 0 | -1 | -1 | nt | nt | nt | nt | nt | nt
Cc1nnc(SCC(=O)Nc2nsc(-c3ccc(C(C)(C)C)cc3)n2)s1 | 4.4* | 1 | 27* | 7.3* | 7.3* | 11* | 6.0* | 1 | 6.9* | 19* | 1
CC(=O)c1cccc(NC(=O)c2cnn3ccccc23)c1 | 1 | -1 | 14* | 5.8* | 5.6* | 6.5* | 5.2* | nt | nt | 12* | 1
C[C@H]1[C@@H](c2ccccc2)OC(O)([C@H](Cc2ccccc2)NC(=O)OC(C)(C)C)CN1C (some centres undefined) | nt | -2 | -1 | -1 | nt | nt | nt | nt | nt | nt | nt

Screening data as filed in PubChem BioAssay.
